Compound activity as filed in PubChem BioAssay.
Only some compounds are listed: those with a hit (about 2.1% of all), similar ones and a draw of the others.
IEC-6 tox: IEC-6 cytotoxicity, counter-screen for KLF5 inhibitors; luminescence viability; inhibition, % at 5 µM; actives 0.78% (n = 290,000); AID 1825; in the data active = inhibition above about 22%
APP 5UTR inh: APP translation inhibition; SH-SY5Y APP 5'UTR-luciferase reporter, luminescence; inhibition, % at 2 µM; actives 0.82% (n = 190,000);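 active = inhibition above a set limit, derived from the sample mean plus 3 SD, cut at about 45% in these data; inconclusive = one replicate passes the limit while the other fails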
KLF5 inhibitor: kruppel-like factor 5 inhibition. DLD-1 KLF5 promoter-luciferase reporter, luminescence. inhibition, % at 5 µM. actives 0.23% (n = 290,000);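 active = inhibition above a per-plate limit of that plate's mean compound inhibition plus 3 SD, cut at about 60% in these data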;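 note: higher means less KLF5 promoter-driven luciferase light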
Ba/F3 V617F tox: lowers viability of Ba/F3 cells expressing EpoR and JAK2V617F; ATP luminescence; inhibition, % at 5.6 µM; actives 1.1% (n = 220,000); AID 1446;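 active = inhibition above the campaign mean plus 3 SD over all tested compounds, cut at about 24% in these data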;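 note: cytokine-independent growth of Ba/F3 cells driven by EpoR plus mutant JAK2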
BaF3 tox: reduces parental Ba/F3 cell viability, JAK2V617F counter-screen | CellTiter-Glo ATP luminescence | inhibition, % at 5.6 µM | actives 1.1% (n = 220,000) | AID 1486;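 active = inhibition above a per-campaign cutoff, the mean inhibition of all tested compounds plus 3 SD, cut at about 27% in these data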
aSyn 5UTR inh: MLPCN primary screen, SNCA 5' untranslated region; alpha-synuclein 5'UTR reporter, inhibitor activity; inhibition, % (tested at 7.5 µM); actives 0.82% (n = 300,000); in the data active = inhibition above about 60%; inconclusive = no clear call, values can overlap the other calls;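 note: H4 neuroglioblastoma cells stably carrying SNCA 5'UTR luciferase fusion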
Each line names hits and unclear results; the compound was inactive in the other large screens.

COc1cc(/C=C/C(=O)NC(=O)c2ccccc2O)ccc1OC(C)=O	none (no result: APP 5UTR inh, Ba/F3 V617F tox, BaF3 tox)
Nc1ccc(C(=O)N/N=C/c2sc(N3CCOCC3)nc2-c2ccccc2)cc1	none
Cc1ccc(Oc2c(F)c(F)nc(N3CCCC3)c2F)cc1	none
N#CC1=C(N)OC2=C(CCc3ccccc32)C1c1ccccc1 (stereo unspecified)	APP 5UTR inh 96, aSyn 5UTR inh 70
COc1ccc(OC)c(CCNC(=O)c2cccc(NC3=NC4CS(=O)(=O)CC4S3)c2)c1 (stereo unspecified)	none (no result: APP 5UTR inh, Ba/F3 V617F tox, BaF3 tox)
O=c1[nH]c2ccccc2nc1-c1ccccc1	none (no result: APP 5UTR inh)
COc1cc(/C=C/C(=O)c2ccc([N+](=O)[O-])o2)ccc1O	aSyn 5UTR inh 67 (no result: IEC-6 tox, APP 5UTR inh, KLF5 inhibitor, Ba/F3 V617F tox, BaF3 tox)
COC(=O)c1cc(NC(=O)c2cccc([N+](=O)[O-])c2C)ccc1Cl	none
CCN1CCN(C(c2ccc(C(F)(F)F)cc2)c2ccc3cccnc3c2O)CC1 (stereo unspecified)	none (no result: APP 5UTR inh, Ba/F3 V617F tox, BaF3 tox)
Cc1n[nH]c(=O)nc1NC1CCCCC1	APP 5UTR inh 60
COc1ccc(NC(=O)C(=O)NCC(c2ccco2)N2CCc3ccccc32)cc1 (stereo unspecified)	aSyn 5UTR inh 84.9 (no result: IEC-6 tox, APP 5UTR inh, KLF5 inhibitor, Ba/F3 V617F tox, BaF3 tox)
COc1ccccc1C1(O)CCN(CC(=O)Nc2nc(-c3ccccc3)cs2)CC1	none
CCOC(=O)Cc1csc(/N=C/c2c(O)n(-c3ccc(C)c(C)c3)c(=O)c3ccccc23)n1	aSyn 5UTR inh 105
CSc1ccc(COC(=O)c2cc([N+](=O)[O-])ccc2N2CCOCC2)cc1	aSyn 5UTR inh 66.9 (no result: IEC-6 tox, APP 5UTR inh, KLF5 inhibitor, Ba/F3 V617F tox, BaF3 tox)
COc1ccc(CC(=O)Nc2cc(Cl)ccc2O)cc1	Ba/F3 V617F tox 70, BaF3 tox 42
CCc1c(C)nc(Nc2nc(C)c3ccc(OC)cc3n2)[nH]c1=O	none
Cc1nc2ccccc2c(=O)n1/N=C/c1ccc([N+](=O)[O-])o1	none (no result: APP 5UTR inh)
COc1ccc(NC(=O)CCc2nnc3ccc(N4CCN(c5cccc(OC)c5)CC4)nn23)cc1	none (no result: APP 5UTR inh, Ba/F3 V617F tox, BaF3 tox)
CCc1c(C)nc2ncnn2c1NCCc1ccc(OC)c(OC)c1	none
O=C1CC2c3ccccc3C1C1C(=O)N(CCO)C(=O)C21 (stereo unspecified)	none
CCN(CC(=O)NCc1cccs1)C(=O)c1ccc(OC)c(OC)c1	none (no result: IEC-6 tox, APP 5UTR inh, KLF5 inhibitor, Ba/F3 V617F tox, BaF3 tox)
O=C(Nc1cccc2ccccc12)C12CC3CC(C1)CC(n1cnc([N+](=O)[O-])n1)(C3)C2	aSyn 5UTR inh 73.0
COc1ccc2cc3[n+](cc2c1OC)CCc1cc2c(cc1-3)OCO2	Ba/F3 V617F tox 72, BaF3 tox 63
Cc1ccc(C(=O)O/N=C(\N)c2ccccn2)cc1	aSyn 5UTR inh 65 (no result: APP 5UTR inh, Ba/F3 V617F tox, BaF3 tox)
CC(C)(C)c1cc[n+](C2=C([O-])c3ccccc3C(=O)/C2=N\S(=O)(=O)c2cccs2)cc1	aSyn 5UTR inh 69 (no result: APP 5UTR inh)
O=C(COc1ccc(C(=O)c2ccccc2)cc1)NCc1ccc(F)cc1	IEC-6 tox 41, aSyn 5UTR inh 113
Cc1cc(C)c[n+](C2=C([O-])c3ccccc3C(=O)/C2=N\S(=O)(=O)c2cccs2)c1	none
Cc1ccc2oc(C(=O)NCc3ccc(S(N)(=O)=O)cc3)cc(=O)c2c1	none (no result: APP 5UTR inh, Ba/F3 V617F tox, BaF3 tox)
Cc1nc2ccccc2c(=O)n1/N=C/c1ccccc1	none
COc1cc(/C=N/NC(=O)C(Cc2c[nH]c3ccccc23)NC(=O)OCC(C)C)cc([N+](=O)[O-])c1OCc1ccccc1 (stereo unspecified)	Ba/F3 V617F tox 95, BaF3 tox 100
C/C(=N\NC(=O)CCCNc1ccc(C)cc1)c1ccccn1	aSyn 5UTR inh 78
COC(=O)c1cccc(NC(=O)c2onc3c2CCCC3)c1	aSyn 5UTR inh 79
O=C(c1ccccc1)c1ccc2nc(-c3ccc(NC(=O)c4ccccc4Br)cc3)[nH]c2c1	aSyn 5UTR inh 75
Cc1ccc(-c2ccnc3c(Cl)c(C)nn23)cc1	aSyn 5UTR inh 69 (no result: APP 5UTR inh, Ba/F3 V617F tox, BaF3 tox)
COC(=O)C[C@](O)(CCCC(C)(C)O)C(=O)O[C@@H]1C(OC)=C[C@]23CCCN2CCc2cc4c(cc2[C@H]13)OCO4	aSyn 5UTR inh 127 (no result: IEC-6 tox, APP 5UTR inh, KLF5 inhibitor, Ba/F3 V617F tox, BaF3 tox)
COc1ccc(NC(=O)CN2CCC(C(=O)c3ccc(F)cc3)CC2)c(OC)c1	none (no result: APP 5UTR inh, Ba/F3 V617F tox, BaF3 tox)
Cc1csc2c(=O)n(CCO)c(=O)[nH]c12	none (no result: APP 5UTR inh)
CC1CC(C)CN(S(=O)(=O)N2CCC(C(=O)NCCc3ccccc3)CC2)C1 (stereo unspecified)	none (no result: APP 5UTR inh, Ba/F3 V617F tox, BaF3 tox)
Cc1ccc(NC(=O)COC(=O)c2ccc([N+](=O)[O-])s2)c(C)c1	APP 5UTR inh 58.1
